Results: the supplement of paper PMC10681739

The sequences below were run against RUNX1 (UniProt Q01196) (assay: RUNX1 binding intensity (PBM fluorescence), RUNX1 alone (arbitrary fluorescence units); higher = stronger binding). Conditions: RUNX1 concentration 2 nM; ETS1 concentration 0 nM.
Method: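 Cooperative gcPBM on 36-bp genomic probes with neighbouring ETS1 and RUNX1 sites. Recombinant human RUNX1 (2 nM) was incubated alone or with ETS1 (25 nM) and detected with anti-RUNX1 antibody plus Alexa488 secondary. Values are medians over 4 replicate spots; the RUNX1+ETS1 data were normalised to the RUNX1-only data. The probes sit in constant array flanks that are not printed.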
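Further: Full-length recombinant human RUNX1 bound to double-stranded 36-bp genomic probes on a high-density microarray, scored as Alexa488 fluorescence per spot via anti-RUNX1 antibody, median of four replicate spots.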

Sequence of RUNX1 (Q01196 whole entry): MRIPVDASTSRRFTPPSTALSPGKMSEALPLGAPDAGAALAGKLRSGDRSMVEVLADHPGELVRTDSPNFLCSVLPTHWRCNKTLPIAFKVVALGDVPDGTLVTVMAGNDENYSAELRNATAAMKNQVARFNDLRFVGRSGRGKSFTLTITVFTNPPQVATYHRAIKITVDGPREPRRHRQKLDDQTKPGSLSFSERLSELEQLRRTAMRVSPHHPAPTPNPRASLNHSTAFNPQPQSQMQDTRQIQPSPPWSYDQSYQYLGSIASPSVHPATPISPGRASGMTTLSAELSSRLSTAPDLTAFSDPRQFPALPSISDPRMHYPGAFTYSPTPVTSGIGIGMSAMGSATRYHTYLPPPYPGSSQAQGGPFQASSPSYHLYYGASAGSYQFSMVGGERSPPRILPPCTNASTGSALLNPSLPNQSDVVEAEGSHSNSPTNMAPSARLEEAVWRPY

Sequence | RUNX1 binding intensity
TGCAGCTATGGCCGGAAGCCTGTGGGTGTGGGAGGA | 726
CGCCGCTCAACTTCCGGCAACCACAGCTCTCTCTGA | 1070
CACCTAAAGCCATTGGGATGTGGTTTCTCTTTTTCA | 1040
TGTCAGCTGCGTTTCCGCGGTCGCGGGTGAGTGTGC | 752
GTTGCCCCACTTCCTGCCAGTGGTTTTTGGTTGGCC | 944
GCGAGAGGGAGGAAGTGACTCACCAACCACAACAAA | 970
CTAGCCAGGAAGATAAAGAAGAAACCACCAAAGAGA | 870
TTGGAGGCGGAAACAGGCACCGAAAGCGGTGGAAGT | 717
CGAACGCCGGACGTTCTGGGCACGTGACCGCCACCC | 863
GACTTGGGGGAAGTGGCTTGGTTTGCGTGGTTTCTC | 952
CCGCGAGCCGTCACTTCCTGTGGGCTGGGCCGAGCC | 924
TACTACTTACCAGCAGGATGTGGTCCCTGCCCACTG | 809
TCTCCCGGAACTGCTCCTTCACCATGATGACCGCTG | 966
GCAGGGACCGGAAGTCCATGGCTCTGCCGCAACCCT | 738
CCGCGCACCCGGAACTACCTCCCGACCCGCATCCCC | 1290
CAAAAGTGCTTCCTCTCGAGGGGTTGTGGTTCTTAC | 716
GCGAAAAACGCGGAAATGCGGTGGCGGCGGCCCGCT | 721
ATTTCGCTGAAAACAGGAAACCACGAAGCCCAGATG | 899
GCTGGGGCAGGAAGCTTCTAGGCCACAGACAGGACG | 711
GTTCCTAGGCAGGCAGGATGTGGCTATAAGCTACAT | 819

Sequence | RUNX1 binding intensity
CATTTCAGTCCAGGATGTGGGTGCACACACCGCTTC | 798
CCATATCTGGCTTCCTAAGGAGGAACCACAAACCGT | 1040
CCTTTACGTTTTCCTGTTGCGGGTTCTATCGCTCTG | 1600
AAAGACAGGATGTGGGGGAGTGAGCCACAAGGGCCC | 752
AACCTGCAGACTTCCTGCCATGTGACCACAGGGTCT | 915
TTGCTCCCGGAAGCCCCGCCCGACCGCGGCTCCTGA | 865
GGCCTCGGCCACATCCGGGTTCCACCGCAGATTCGG | 819
GCACTCGGATGTTGGCCGTAGTTGTGGTTATAGTTG | 1010
CCTTGCAGCAACGGATGTGGGTTTTTTTTTTTCTTT | 1120
ACCCTGAAATTACCCGGATGTGGTCCCCGCGCGCGC | 898
GACTCCATTTCCCGTCGGCTCGCGGTGGGAGCGCCG | 981
CTCACAGCAGCCCCAGGAAACCACCTCTTCCTTCAG | 997
CTCCTTCCTGTGTGTTACTCTTAAAAACCACAGAGG | 1230
ACTCCAGAGGAAGTGGCAAGACGAGCGCGGTAACGG | 728
AGATTAGATGCAGGATGTGGTATACAAAGGCACGTT | 823
GGCTTCCGGCGGGGTACCCTCCTCTGTGGGCGGGGC | 841
GTTGAAATTGAGCTTCCGTTGGTGGTTAACCCTCTG | 894
CCTCAATTTCCTGGCCAGAGAAACCACTGCCTCTCA | 1030
AGGCAAACTACAGGAAGATCCTGCCCGCAACTTGGT | 785
GCCCCCGGCTGGGCAGGATGTGGTGGCAGCTGCAGG | 743
